# Laboratory results: PubChem BioAssay (Tox21)
# Values joined by “and” are separate entries in the source; they are usually repeats but may differ in a detail not shown here. Equal values may be shown once. Records with an inconclusive call do not appear. A call without a number means that no potency is given here. Where a structure was tested more than once in an assay, its records may differ in their call. Active and inactive are the calls of the source. Unless noted, calls come from the whole dose curve; as a rule, active = well fitted curve in the direction sought with a large enough effect in the repeat runs; inconclusive = weak or mixed curves; inactive = no such curve, though single readings can be large; an effect the other way counts as inactive or inconclusive.
# How the values were obtained:
# [1] = qHTS assay to identify small molecule antagonists of the glucocorticoid receptor (GR) signaling pathway - cell viability counter screen (AID 720693); note: nearly all actives have a fitted effect of over 55% in size
# [2] = qHTS assay for identifying genotoxic compounds that show differential cytotoxicity against isogenic chicken DT40 cell lines with known DNA damage response pathways - wild type cell line (AID 743012); note: nearly all actives have a fitted effect of over 60% in size; note: potency is the fitted concentration of half-maximal effect
# Method in brief: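 300 wt DT40 cells/well; cpd (DMSO) pintool-transferred after ~0.5 h at 37 C/5% CO2; 40 h incubation; CellTiter-Glo added, 30 min RT; luminescence read.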
# [3] = qHTS assay for identifying genotoxic compounds that show differential cytotoxicity against isogenic chicken DT40 cell lines with known DNA damage response pathways - Rev3 mutant cell line (AID 743014); note: nearly all actives have a fitted effect of over 55% in size; note: potency is the fitted concentration of half-maximal effect
# [4] = qHTS assay for identifying genotoxic compounds that show differential cytotoxicity against isogenic chicken DT40 cell lines with known DNA damage response pathways - Rad54/Ku70 mutant cell line (AID 743015); note: nearly all actives have a fitted effect of over 60% in size; note: potency is the fitted concentration of half-maximal effect
# [5] = qHTS assay to identify small molecule antagonists of the androgen receptor (AR) signaling pathway - cell viability counter screen (AID 743033; note: nearly all actives have a fitted effect of over 45% in size)
# [6] = qHTS assay to identify small molecule antagonists of the androgen receptor (AR) signaling pathway using the MDA cell line - cell viability counter screen (AID 743041; note: nearly all actives have a fitted effect of over 45% in size)
# Method in brief: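 Compound exposure lasted 16 h at 37C in MDA-kb2 AR-luc cells stimulated with R1881. Protease-based CellTiter-Fluor reagent was applied for the final 30 min and fluorescence measured.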
# [7] = qHTS assay to identify small molecule antagonists of the thyroid receptor (TR) signaling pathway - cell viability counter screen (AID 743064); note: nearly all actives have a fitted effect of over 50% in size; note: potency is the fitted concentration of half-maximal effect
# Method in brief: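 CellTiter-Fluor readout, 30 min at 37 °C/5% CO2, following 23.5 h incubation of GH3.TRE-Luc cells with test compound and 1 nM T3 (final).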
# [8] = qHTS assay to identify small molecule antagonists of the thyroid receptor (TR) signaling pathway (AID 743065); note: series mostly up to about 70 µM; nearly all actives have a fitted effect of over 55% in size
# Method in brief: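 GH3.TRE-Luc rat pituitary cells (two TREs driving luciferase) were dosed with compound, then stimulated with 1 nM T3 (final) for 23.5 h at 37 C. ONE-Glo luminescence was the read-out, with CellTiter-Fluor fluorescence as the cytotoxicity counter-screen.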
# [9] = tested on: thyroid hormone receptor (rat, GH3 cells); assay: qHTS assay to identify small molecule agonists of the thyroid receptor (TR) signaling pathway (AID 743066; calls by dose curve)
# [10] = target: Estrogen receptor (Homo sapiens) (UniProt P03372); assay: qHTS assay to identify small molecule antagonists of the estrogen receptor alpha (ER-alpha) signaling pathway (AID 743069; active = well fitted curve in the direction sought with a large enough effect in the signal ratio in the repeat runs, not every such curve was filed as active; the % refers to the signal ratio)
# Method in brief: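 In this cell-based reporter format, GripTite HEK293 cells harbouring ER-alpha-UAS-bla were grown overnight with 2% charcoal-stripped FBS, dosed with DMSO-dissolved compounds, then challenged with 17beta-estradiol. After 18 hr at 37C, beta-lactamase activity was detected by FRET fluorescence.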
# [11] = qHTS assay to identify small molecule antagonists of the estrogen receptor alpha (ER-alpha) signaling pathway - cell viability counter screen (AID 743074; calls by dose curve; note: nearly all actives have a fitted effect of over 45% in size)
# [12] = target: Estrogen receptor (Homo sapiens) (UniProt P03372); assay: qHTS assay to identify small molecule agonists of the estrogen receptor alpha (ER-alpha) signaling pathway (AID 743075; calls by dose curve)
# [13] = target: Estrogen receptor (Homo sapiens) (UniProt P03372); assay: qHTS assay to identify small molecule agonists of the estrogen receptor alpha (ER-alpha) signaling pathway using the BG1 cell line (AID 743079); note: nearly all actives have a fitted effect of over 20% in size; note: potency is the fitted concentration of half-maximal effect
# [14] = qHTS assay to identify small molecule antagonists of the estrogen receptor alpha (ER-alpha) signaling pathway using the BG1 cell line (AID 743080; calls by dose curve;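 note: BG1 cells stimulated with 17beta-estradiol alongside compound; series mostly up to about 70 µM; nearly all actives have a fitted effect of over 25% in size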)
# Method in brief: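 Luciferase inhibition measured with ONE-Glo after 30 min at RT in BG1Luc4E2 cells given test compounds and 17beta-estradiol for 21.5 h at 37 C; CellTiter-Fluor viability read in the same wells beforehand.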
# [15] = qHTS assay to identify small molecule antagonists of the estrogen receptor alpha (ER-alpha) signaling pathway using the BG1 cell line - cell viability counter screen (AID 743081);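 note: compound given together with 17beta-estradiol as the ER stimulus; nearly all actives have a fitted effect of over 45% in size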; note: potency is the fitted concentration of half-maximal effect
# Aromatase (Homo sapiens) = Aromatase (Homo sapiens) (UniProt P11511); assay: qHTS assay to identify aromatase inhibitors (AID 743083); note: series mostly up to about 70 µM; nearly all actives have a fitted effect of over 55% in size
# [16] = qHTS assay to identify aromatase inhibitors - cell viability counter screen (AID 743084); note: potency is the fitted concentration of half-maximal effect
# [17] = target: Androgen receptor (Homo sapiens) (UniProt P10275); assay: qHTS assay to identify small molecule antagonists of the androgen receptor (AR) signaling pathway (AID 743035; active = well fitted inhibition curve with a large enough effect in the signal ratio in the repeat runs, not every such curve was filed as active; the % refers to the signal ratio)
# Method in brief: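 In this cell-based reporter screen, compounds were tested in concentration series against R1881-activated HEK293 cells expressing beta-lactamase under UAS control; after 16 h at 37C, FRET substrate was added and fluorescence read 2 h later.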
# [18] = target: Androgen receptor (Homo sapiens) (UniProt P10275); assay: qHTS assay to identify small molecule agonists of the androgen receptor (AR) signaling pathway using the MDA cell line (AID 743040; note: nearly all actives have a fitted effect of over 20% in size)
# Method in brief: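 Testing was done with the MDA-kb2 AR-luc line, a human breast carcinoma stably transfected with MMTV-luciferase containing AR and GR response elements. Cells were exposed 16 h at 37C before ONE-Glo luminescence detection.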
# [19] = target: Androgen receptor (Homo sapiens) (UniProt P10275); assay: qHTS assay to identify small molecule antagonists of the androgen receptor (AR) signaling pathway using the MDA cell line (AID 743042; note: nearly all actives have a fitted effect of over 55% in size)
# Method in brief: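 MDA-kb2 breast carcinoma cells carrying MMTV-luciferase (AR/GR responsive) were co-treated with compounds and the agonist R1881 for 16 h at 37C. Inhibition read as ONE-Glo luminescence; CellTiter-Fluor fluorescence measured in parallel for cytotoxicity.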
# Sequence of Androgen receptor (Homo sapiens) (P10275 whole entry, looked up): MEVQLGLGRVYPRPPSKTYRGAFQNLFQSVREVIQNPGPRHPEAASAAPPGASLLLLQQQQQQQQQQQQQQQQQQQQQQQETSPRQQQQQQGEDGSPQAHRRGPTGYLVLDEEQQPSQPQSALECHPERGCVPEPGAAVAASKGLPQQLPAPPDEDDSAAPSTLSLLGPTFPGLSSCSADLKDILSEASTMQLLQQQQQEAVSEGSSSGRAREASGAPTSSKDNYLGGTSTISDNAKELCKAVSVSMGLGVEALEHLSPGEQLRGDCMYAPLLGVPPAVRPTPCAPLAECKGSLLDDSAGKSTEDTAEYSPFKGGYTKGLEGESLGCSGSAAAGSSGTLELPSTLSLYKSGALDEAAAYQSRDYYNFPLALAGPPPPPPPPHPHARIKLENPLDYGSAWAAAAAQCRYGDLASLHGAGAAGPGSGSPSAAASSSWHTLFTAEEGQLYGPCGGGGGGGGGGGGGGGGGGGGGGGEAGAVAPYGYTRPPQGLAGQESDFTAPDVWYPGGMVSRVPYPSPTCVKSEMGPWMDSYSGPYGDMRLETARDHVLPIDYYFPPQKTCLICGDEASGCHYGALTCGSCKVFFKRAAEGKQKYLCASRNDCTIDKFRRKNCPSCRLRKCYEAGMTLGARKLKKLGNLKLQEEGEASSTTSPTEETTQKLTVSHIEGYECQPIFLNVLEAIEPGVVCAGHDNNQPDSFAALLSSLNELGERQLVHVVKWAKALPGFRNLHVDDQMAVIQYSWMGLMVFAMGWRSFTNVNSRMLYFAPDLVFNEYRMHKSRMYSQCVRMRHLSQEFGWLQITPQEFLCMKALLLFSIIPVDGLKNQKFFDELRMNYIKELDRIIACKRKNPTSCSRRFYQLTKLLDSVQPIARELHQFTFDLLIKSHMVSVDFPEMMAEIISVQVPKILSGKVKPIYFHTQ
# Sequence of Aromatase (Homo sapiens) (P11511 whole entry, looked up): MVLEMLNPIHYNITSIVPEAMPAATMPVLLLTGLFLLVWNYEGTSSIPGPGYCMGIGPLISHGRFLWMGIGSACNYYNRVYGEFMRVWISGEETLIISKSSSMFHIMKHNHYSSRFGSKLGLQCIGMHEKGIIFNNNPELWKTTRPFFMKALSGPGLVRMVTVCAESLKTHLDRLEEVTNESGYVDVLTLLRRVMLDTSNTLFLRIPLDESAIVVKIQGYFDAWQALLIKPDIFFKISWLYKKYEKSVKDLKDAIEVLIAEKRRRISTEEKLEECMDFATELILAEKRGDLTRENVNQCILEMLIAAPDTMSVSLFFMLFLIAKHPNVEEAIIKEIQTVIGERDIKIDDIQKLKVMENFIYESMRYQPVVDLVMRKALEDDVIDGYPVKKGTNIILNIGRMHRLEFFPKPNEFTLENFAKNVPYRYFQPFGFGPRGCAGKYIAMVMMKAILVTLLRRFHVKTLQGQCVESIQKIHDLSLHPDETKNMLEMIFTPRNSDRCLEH
# Sequence of Estrogen receptor (Homo sapiens) (P03372 whole entry, looked up): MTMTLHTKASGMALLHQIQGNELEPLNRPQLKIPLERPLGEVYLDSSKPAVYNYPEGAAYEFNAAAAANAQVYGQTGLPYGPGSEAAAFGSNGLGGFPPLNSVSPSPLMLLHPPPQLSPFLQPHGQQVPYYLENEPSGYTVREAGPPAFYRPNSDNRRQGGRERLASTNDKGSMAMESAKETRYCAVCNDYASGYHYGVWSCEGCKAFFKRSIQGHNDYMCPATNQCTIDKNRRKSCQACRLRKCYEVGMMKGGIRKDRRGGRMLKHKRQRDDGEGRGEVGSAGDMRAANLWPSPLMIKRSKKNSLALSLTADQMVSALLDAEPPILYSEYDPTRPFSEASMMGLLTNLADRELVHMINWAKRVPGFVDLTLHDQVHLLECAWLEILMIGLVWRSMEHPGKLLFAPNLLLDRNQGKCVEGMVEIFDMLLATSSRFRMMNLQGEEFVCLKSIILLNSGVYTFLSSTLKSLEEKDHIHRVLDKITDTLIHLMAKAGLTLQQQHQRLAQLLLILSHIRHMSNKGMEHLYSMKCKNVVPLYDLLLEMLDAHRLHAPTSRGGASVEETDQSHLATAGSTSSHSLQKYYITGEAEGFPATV
Structure (SMILES),Potency [1],Potency [2],Potency [3],Potency [4],outcome [5],Potency [6],Potency [7],Potency [8],Potency [9],Potency [10],Potency [11],Potency [12],Potency [13],Potency [14],Potency [15],Potency (Aromatase (Homo sapiens)),Potency [16],outcome [17],Potency [18],outcome [19]
CC1(C)[C@@H]2CC[C@@]1(C)C(=O)C2,inactive,inactive,4.73 µM (active) and inactive,2.98 µM (active) and inactive,inactive,inactive,inactive,inactive,inactive,inactive,inactive,inactive,inactive,inactive,inactive,inactive,inactive,–,–,–
CC(C)[C@@H]1CC[C@@H](C)C[C@H]1O,inactive,inactive,inactive,inactive,–,inactive,inactive,inactive,inactive,–,inactive,–,–,–,inactive,inactive,inactive,inactive,inactive,inactive
CC(C)(Oc1ccc(C2CC2(Cl)Cl)cc1)C(=O)O (stereo not drawn),inactive,inactive,inactive,inactive,inactive,inactive,inactive,inactive,inactive,inactive,inactive,inactive,inactive,inactive,inactive,inactive,inactive,inactive,inactive,inactive
O=C(O)c1cc(N=Nc2ccc(S(=O)(=O)Nc3ccccn3)cc2)ccc1O,inactive,inactive,inactive,inactive,inactive,inactive,–,–,–,–,inactive,–,–,–,34.5 µM (active),inactive,34.5 µM (active) and 30.6 µM (active),–,–,–
CCOc1ccc(NC(=O)CC(C)O)cc1 (stereo not drawn),inactive,inactive,inactive,inactive,inactive,inactive,inactive,inactive,inactive,–,inactive,–,–,–,inactive,inactive,inactive,–,–,–
O=C(O)CCCCCCCC(=O)O,inactive,inactive,inactive,inactive,inactive,inactive,inactive,inactive,inactive,–,inactive,–,–,–,inactive,inactive,inactive,–,–,–
Cc1ccc(O)cc1,inactive,inactive,inactive,inactive,–,inactive,inactive,inactive,inactive,–,inactive,–,–,–,inactive,inactive,inactive,inactive,inactive,inactive
NC(=O)c1cnccn1,inactive,inactive,inactive,inactive,inactive,inactive,inactive,–,–,inactive,inactive,inactive,inactive,inactive,inactive,inactive,inactive,–,–,–
c1ccc2[nH]ccc2c1,inactive,inactive,inactive,inactive,–,inactive,inactive,inactive,inactive,–,inactive,–,–,–,inactive,inactive,inactive,inactive,inactive,inactive
Cc1ccc(C)c(OCCCC(C)(C)C(=O)O)c1,inactive,inactive,inactive,inactive,inactive,inactive,inactive,inactive,inactive,inactive,inactive,inactive,inactive,inactive,inactive,inactive,inactive,inactive,inactive,inactive
CC(=O)OCC(COC(C)=O)OC(C)=O,inactive,inactive,inactive,inactive,inactive,inactive,inactive,inactive,inactive,–,inactive,–,–,–,inactive,inactive,inactive,–,–,–
C1N2CN3CN1CN(C2)C3,inactive,inactive,inactive,inactive,inactive,inactive,inactive,inactive,inactive,–,inactive,–,–,–,inactive,inactive,inactive,inactive,inactive,inactive
COc1ccc2[nH]cc(CCNC(C)=O)c2c1,inactive,inactive,inactive,inactive,inactive,inactive,inactive,inactive,inactive,inactive,inactive,inactive,inactive and 55.3 µM (active),inactive,inactive,inactive,inactive,–,–,–
CC(O)CN(CCN(CC(C)O)CC(C)O)CC(C)O (stereo not drawn),inactive,inactive,inactive,inactive,inactive,inactive,inactive,–,–,–,inactive,–,–,–,inactive,inactive,inactive,–,–,–
Cc1noc(NS(=O)(=O)c2ccc(N)cc2)c1C,inactive,inactive,inactive,inactive,inactive,inactive,inactive,inactive,inactive,inactive,inactive,inactive,29.8 µM (active) and inactive,inactive,inactive,inactive,inactive,–,–,–
O=C(O)CS,inactive,inactive and 61.6 µM (active),inactive and 43.6 µM (active),inactive and 12.3 µM (active),–,inactive,inactive and 61.6 µM (active),inactive,inactive,inactive,inactive,inactive,inactive,inactive,inactive,inactive,inactive,–,–,–
